# In PubChem BioAssay (Tox21):
# Records with an inconclusive call do not appear. A call without a number means that no potency is given here. The source made the active and inactive calls. Calls follow the shape of the dose curve; as a rule, active = well fitted cell-killing curve with a large enough effect in the repeat runs; inconclusive = weak or mixed curves, or effect the other way; inactive = flat fitted curve, though single readings scatter.
# Assay: qHTS assay to identify small molecule antagonists of the constitutive androstane receptor (CAR) signaling pathway - cell viability counter screen (AID 1224837); also: nearly all actives have a fitted effect of over 45% in size
# Details: HepG2-CYP2B6-hCAR viability, CellTiter-Fluor, 23 h, co-treated with 50 nM CITCO; series mostly up to 92.4 µM
# Source text: National Center for Advancing Translational Sciences [NCATS]
# NIH Chemical Genomics Center [NCGC]
# U.S. Environmental Protection Agency [EPA]
# National Institutes of Environmental Health Sciences [NIEHS]
# National Toxicology Program [NTP]
# U.S. Food and Drug Administration [FDA]
# The constitutive androstane receptor (CAR) is a nuclear receptor which regulates multiple drug metabolizing enzymes (DMEs) and transporters. Activating CAR will generally increase the transcription and subsequent translation of CYP2B6 and CYP3A4. These two DMEs represent about 50% of the drug metabolizing potential in the body. When CAR is deactivated, the metabolizing potential in the body will decrease, subsequently increasing the toxicity in the body or lowering the therapeutic potential of a pro-drug. Recently, there have also been studies performed indicating CARs role in energy metabolism and cancer therapy. Therefore, inhibiting CARs activity could have a potential effect on diabetes and cancer. Identifying environmental toxins and compounds which modulate CAR, through the use of the Tox21 10K compound collection, will be an important step in determining the toxicity and potential therapeutic effects these factors will have on the human body. To differentiate true CAR antagonists from cytotoxic substances, the assay is multiplexed with a cell viability assay.
# Tox21 Assay Protocol Summary:
# A double-stable (hCAR and CYP2B6-2.2kb) transfected cell line, derived from human hepatoma (HepG2) cells, was utilized for the duration of the quantitative high-throughput screens. The HepG2-CYP2B6-hCAR cells were dispensed at 2500 cells/4 uL/well in 1536-well white solid bottom plates using a Multidrop Combi. After the assay plates were incubated at 37 C/5% CO2 for 4 hrs, 23 nL of compounds at 15 concentrations (from 5-48 columns) or positive control (from 1 to 4 columns) were transferred to the assay plates using a Pintool station. One uL of CITCO (final concentration = 50 nM) was added, using a Flying Reagent Dispenser, inside each well. After a 23 hr incubation period at 37 C/5% CO2, 1 uL of CellTiter-Fluor reagent was added into each well of the assay plates using a Flying Reagent Dispenser. The fluorescence intensity in the plates was then measured using a ViewLux plate reader.
# Potency is read from the fitted curve at half-maximal effect.
SMILES,Potency,"activity change, negative = cytotoxicity"
CC#C[C@]1(O)CC[C@H]2[C@@H]3C[C@H](C)C4=CC(=O)CC[C@]4(C)[C@H]3CC[C@@]21C,inactive,
CN1C(=O)[C@@H](NC(=O)c2cc3ccccc3[nH]2)N=C(c2ccccc2)c2ccccc21,inactive,
CCCCCCC[CH2][Sn]([Cl])([Cl])[CH2]CCCCCCC,inactive,
CCN(CC)CCc1c[nH]c2ccccc12,inactive,
Cc1cnc2c(C(=O)O)c(Cl)ccc2c1,inactive,
CC1CCCC1,inactive,
CC(C)c1c(CN(C)C(C)Cc2ccccc2)n(C)n(-c2ccccc2)c1=O (stereo not given),inactive,
CNN,inactive,
N#Cc1c[nH]cc1-c1cccc2c1OC(F)(F)O2,inactive,
C1=CCC=C1,inactive,
O=[N+]([O-])c1ccc(CCl)cc1,inactive,
CCOP(=O)(Sc1ccccc1)Sc1ccccc1,inactive,
C[C@@H]1CC2=CC(=O)CC[C@@H]2[C@H]2CC[C@@]3(C)[C@@H](CC[C@]3(C)O)[C@@H]21,inactive,
CCC1COC(Cn2cncn2)(c2ccc(Cl)cc2Cl)O1 (stereo not given),inactive,
Clc1ccc(C(c2ccc(Cl)cc2)C(Cl)Cl)cc1,inactive,
CC(C)Br,inactive,
CCCC[N+]1(C)CCCC1 (tested in a mixture with another compound),inactive,
CC(O)C(=O)[O][Hg][c]1ccccc1 (stereo not given),4.86 µM (active),
CCOC(=O)CCN(SN(C)C(=O)Oc1cccc2c1OC(C)(C)C2)C(C)C,inactive,
CCCCC(CC)COC(=O)OOC(C)(C)C (stereo not given),inactive,

SMILES,Potency,"activity change, negative = cytotoxicity"
Cc1c([N+](=O)[O-])c(C)c([N+](=O)[O-])c(C(C)(C)C)c1[N+](=O)[O-],inactive,
C=CC(=C)C,inactive,
O=P(Cl)(Cl)Cl,inactive,
O=C(Cl)c1ccccc1F,inactive,
CC(=O)O.CC(=O)O.CC(=O)O.CC(=O)O.CC(=O)O.CC(=O)O.CC(=O)O.O.O.[Cr].[Cr].[Cr],inactive,
N#CCCl,inactive,
O=[N+]([O-])c1cccc2cccc([N+](=O)[O-])c12,inactive,
O=Cc1ccccc1,inactive,
COc1ccc(Cc2nccc3cc(OC)c(OC)cc23)cc1OC,inactive,
C[C@]12CC[C@H]3[C@@H](CCC4=CC(=O)CC[C@@H]43)[C@@H]1CC[C@@H]2OC(=O)CCc1ccco1,inactive,
Oc1cccc(Cl)c1Cl,inactive,
CC(=O)[O-].CC(=O)[O-].CC(=O)[O-].[Sb+3],,-10.2% [at 3.26 µM] (inactive)
O=[N+]([O-])[O-].[Tl+],inactive,
CNC(=O)/C=C(\C)OP(=O)(OC)OC,inactive,
CCN(CC)Cc1nccn1-c1ccc([N+](=O)[O-])cc1C(=O)c1ccccc1Cl,26.6 µM (active),
C=CCOC(=O)c1ccccc1N,inactive,
CCCCc1ccccc1,inactive,
O=C(NC(=O)c1c(F)cccc1F)Nc1ccc(Oc2ccc(C(F)(F)F)cc2Cl)cc1F,inactive,
CCCCn1cc[n+](C)c1.[Cl][Fe-]([Cl])([Cl])[Cl],inactive,
CCCCCON=O,inactive,
